Aggregation suppression score and z-score data for 13 compounds are collected here from PubChem BioAssay.

Where “and” joins values, the source holds several entries; their conditions need not be identical. Equal entries are not always repeated. Calls of active or inactive are those of the source.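 Rule for the calls: active = z-score of at least 1.8 in each of two replicates, scored against plate mean and spread of sample wells; inactive = the rest.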

A short description of one assay: 75Q-TubH aggregate inhibition, S. cerevisiae, yeast (AID 1616). Particulars: S. cerevisiae 75Q-TubH polyglutamine aggregation suppression; stronger effect = higher value.
Take `CC(=O)CCC1C2=NC(=C\C3=NC(=C(/C)C4=NC(C)(C5[N-]/C(=C\2C)C(C)(CCC(=O)NCC(C)OP(=O)(O)O[C@@H]2[C@@H](CO)OC(n6cnc7cc(C)c(C)cc76)[C@@H]2O)C5CC(N)=O)C(C)(CC(N)=O)C4CCC(N)=O)/C(C)(CC(N)=O)C3CCC(N)=O)/C1(C)C.[CH2-][C@H]1OC(n2cnc3c(N)ncnc32)[C@H](O)[C@@H]1O.[Co+2]` (stereo partly drawn): the aggregation suppression score worked out at 1.42.

As to `Fc1ccc(C(c2ccccc2)(c2ccccc2F)n2ccnc2)cc1` (stereo not drawn), the aggregation suppression score is 1.35 and 0.117.

Turning to `CC(C)[C@@H](C)/C=C/[C@@H](C)C1CC[C@H]2/C(=C/C=C3\C[C@@H](O)CC[C@@H]3C)CCC[C@]12C` (stereo partly drawn), the aggregation suppression score amounted to 0.578.

For the compound `COc1cccc(C(=O)c2ccccc2O)c1O`, the aggregation suppression score was 0.104.

The nature of a further assay: galactose survival enhancers in mitochondrial complex I cybrids – cell-based, galactose medium, ATP luminescence, primary screen (AID 1645843).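 Note: positive z means more ATP and so rescue of galactose-driven cybrid death.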 Particulars: complex I mutant cybrid cells, 72 h, stronger effect = higher value.
For the compound `CC(C)Oc1ccc(Cl)cc1-c1nnc2ccccn12`, the z-score was -0.805 (inactive).

For the compound `CC(C)n1cc(C(=O)N2CCCC(c3ccccc3)C2)cn1` (stereo not drawn), the z-score is -0.54 (inactive).

For the compound `CC(C)Cc1cn(C2CCN(C3Cc4ccccc4C3)CC2)nn1`, the z-score was -0.99 (inactive).

As to `Cc1c(C(=O)N2CCSCC2)c(-c2ccccc2)nn1-c1ccccc1`, the z-score is 1.96 (inactive).

As for `CC(C)CC1(CO)CCCN(C(=O)c2cccc(C#CC(C)(C)O)c2)C1` (stereo not drawn), the z-score is -0.79 (inactive).

Consider `COc1ccc2c(c1)C=C(CNc1cccnc1)CO2`, for which the z-score was 0.615 (inactive).

For the compound `CCCC[C@@H]1C[C@@H]1C(=O)N1CCC(n2cc(CC(C)C)nn2)CC1`, the z-score is -0.07 (inactive).

Consider `O=C1NCCN(C(=O)c2ccc(Cl)cc2)C1Cc1ccccc1` (stereo not drawn), for which the z-score is 0.59 (inactive).

`CC(C)c1nc(Cn2cnc3sc4c(c3c2=O)CCCC4)cs1`: the z-score was 1.35 (inactive).
